This is an account of results in the supplement of paper PMC4709259.

Molecules are shown by their SMILES. Where a name gives a salt, the structure may show the parent alone. ± gives the standard deviation.

The assay has as its system Jurkat. Briefly: mean cell size (FSC-A) relative to DMSO control (fraction of control); higher = larger cells. The conditions noted are these: 48 h. In a few lines: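 Jurkat cells seeded at 600 cells/µl were incubated 1 h, then exposed for 48h to the Enzo Screen-Well FDA Approved Drug Library v2.0 at 25µM in 0.9% (v/v) final DMSO. Drugs that cut counts below 20% of controls were diluted 10-fold and retested, down to 25nM. Cell count and mean cell size (forward scatter area) were read on an Accuri C6 flow cytometer, relative to solvent-only controls. Plates held 6-12 controls; values are means of 3 biological replicates.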
For `C#C[C@]1(O)CC[C@H]2[C@@H]3CCC4=CC(=O)CC[C@@H]4[C@H]3CC[C@@]21CC` [Levonorgestrel] (concentration: 25 µM), the mean cell size worked out at 0.941 ± 0.032.

As to `N[C@@H](CC(=O)N1CCn2c(nnc2C(F)(F)F)C1)Cc1cc(F)c(F)cc1F` [Sitagliptin Phosphate] (concentration: 25 µM), the mean cell size was determined as 0.999 ± 0.021.

Regarding `Cc1cccc(C)c1OCC(=O)N[C@@H](Cc1ccccc1)[C@@H](O)C[C@H](Cc1ccccc1)NC(=O)[C@H](C(C)C)N1CCCNC1=O` [Lopinavir] (concentration: 25 µM), the mean cell size was found to be 0.8546 ± 0.0077.

Regarding `C[C@@H]1[C@H](O)[C@@H](C)/C=C/C=C/C=C/C=C/C=C/C=C/C=C/[C@H](O[C@@H]2O[C@H](C)[C@@H](O)[C@H](N)[C@@H]2O)C[C@@H]2O[C@](O)(C[C@@H](O)C[C@@H](O)[C@H](O)CC[C@@H](O)C[C@@H](O)CC(=O)O[C@H]1C)C[C@H](O)[C@H]2C(=O)O` [Amphotericin B] (concentration: 25 µM), the mean cell size came to 1.016 ± 0.0092.

As for `CN(C)c1nc(N(C)C)nc(N(C)C)n1` [Altretamine] (concentration: 25 µM), the mean cell size is 0.945 ± 0.019.

Regarding `C#C[C@]1(O)CC[C@H]2[C@@H]3CCc4cc(OC)ccc4[C@H]3CC[C@@]21C` [Mestranol] (concentration: 25 µM), the mean cell size was 1.01 ± 0.022.

For `CNC(=C[N+](=O)[O-])NCCSCc1ccc(CN(C)C)o1` [Ranitidine·HCl] (concentration: 25 µM), the mean cell size stood at 1 ± 0.049.

`O=C1CCc2cc(OCCCCc3nnnn3C3CCCCC3)ccc2N1` [Cilostazol] (concentration: 25 µM) gave a mean cell size of 0.98 ± 0.044.
